Structures are written as SMILES. Hit rate of the full screen: of about 230,000 compounds, about 1,000 (0.43%) were called active. The sample as a whole holds a higher share of actives than the screen did. Values without a mark were called inactive. The call rests on the fitted dose curve; in most records, active means well fitted inhibition curve with a large enough effect (not every such curve was filed as active); inactive means no such curve, though single readings can be large or run the other way.

Consider 53 compounds from PubChem BioAssay AID880 (National Center for Advancing Translational Sciences (NCATS), 2007).
On the % scale 0 is the no-effect control and ±100 the full control effect; potency means the concentration at half of the fitted maximal effect.

In this assay the target is Guanine nucleotide-binding protein G(i) subunit alpha-1 (Homo sapiens) (UniProt P63096). Briefly: qHTS Assay for Inhibitors of RGS12 GoLoco Motif Activity (Red Fluorophore). Further: nearly all actives have a fitted effect of over 30% in size. The settings on record: Gai1:RGS12 GoLoco peptide FP, rhodamine, 10 min; series mostly up to 61.6 µM; activity, negative = inhibition: at the top concentration. From the text: Assay Submitter: Siderovski, David P, University of North Carolina at Chapel Hill
Sequence of Guanine nucleotide-binding protein G(i) subunit alpha-1 (Homo sapiens) (P63096 whole entry, looked up): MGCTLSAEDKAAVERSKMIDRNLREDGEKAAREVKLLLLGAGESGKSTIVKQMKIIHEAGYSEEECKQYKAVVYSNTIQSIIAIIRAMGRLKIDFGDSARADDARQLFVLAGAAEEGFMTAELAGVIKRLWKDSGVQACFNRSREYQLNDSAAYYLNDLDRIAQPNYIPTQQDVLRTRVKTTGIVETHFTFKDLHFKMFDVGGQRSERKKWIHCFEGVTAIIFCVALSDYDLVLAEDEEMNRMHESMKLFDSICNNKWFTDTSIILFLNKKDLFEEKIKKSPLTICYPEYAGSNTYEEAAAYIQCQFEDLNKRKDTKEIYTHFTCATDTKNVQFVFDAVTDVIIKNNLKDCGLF
Screening Center PI: Austin, C.P.
Screening Center: NIH Chemical Genomics Center [NCGC]
G-protein-coupled receptors (GPCRs) are major targets for drug discovery. The regulator of G-protein signaling (RGS)-protein family has important roles in GPCR signal transduction. RGS proteins contain a conserved RGS-box, which is often accompanied by other signaling regulatory elements. RGS proteins accelerate the deactivation of G proteins to reduce GPCR signaling; however, some also have an effector function and transmit signals. Combining GPCR agonists with RGS inhibitors should potentiate responses, and could markedly increase the agonist's regional specificity. The diversity of RGS proteins with highly localized and dynamically regulated distributions in brain makes them attractive targets for pharmacotherapy of central nervous system disorders. […] A complex of Gai1 and fluorescently labeled G-alpha-binding peptide (the "GoLoco motif") derived from RGS12 is incubated with library members. Inhibitors of the binding are detected by a decrease in the fluorescence polarization (FP) of the fluorophore. Protein was supplied by Prof. David Siderovski, University of North Carolina at Chapel Hill.
Assay Buffer: 10 mM Tris-HCl, 150 mM NaCl, 0.1 mM GDP (prepared fresh), and 0.05% NP40 at pH 7.5.
15 nM Rhodamine labeled peptide/25 nM protein in columns 1, 2, 5 - 48. Titration of unlabeled peptide control ([H][…][NH2], custom synthesized and HPLC-purified by Tufts University Core Facility) from 20 mM, then 1:2 dilution, 16-point in duplicate, pin-transferred to column 2, rows 1 to 32. Column 1 is neutral.
Rhodamine-labeled peptide (Rhodamine-[…]-NH2) was custom-synthesized and HPLC-purified by Invitrogen (Carlsbad, CA).
Four uL of reagents were dispensed to 1536-well Greiner black solid-bottom plates. Compounds and controls (23 nL) were transferred via Kalypsys PinTool. The plates were incubated for 10 min at room temperature, and then read on ViewLux (Perkin-Elmer) High-throughput CCD imager using BODIPY for the rhodamine-labeled decapeptide probe. During dispense, reagent bottles were kept submerged into 4 deg C water bath and all liquid lines were covered with aluminum foil to minimize probe and protein degradation. All screening operations were performed on a Kalypsys robotic system (Kalypsys, Inc., San Diego, CA) containing one RX-130 and two RX-90 anthropomorphic robotic arms.
On the technique in general: Quantitative high-throughput screening tests each substance at several concentrations.
As for `CC(C)CCOc1ccc(C(=O)C[N+]2(C)CCOCC2)cc1`, the Potency was 3.55 µM (active). Consider `CCOC(=O)c1ccc(NC(=O)Cn2cnc3cc(C)c(C)cc32)cc1`, for which the “activity, negative = inhibition” value was 6.97%. `CCOC(=O)c1ccc(NC(=O)CSc2nnc(COc3ccccc3OC)n2C)cc1`: the “activity, negative = inhibition” value is 9.95%. Same read-out and setting: for `CCOC(=O)C1=C(C)c2ccccc2OC1(C)C(=O)OCC` (stereo not drawn) the value was -4.52% [at 88.7 µM]. In the case of `Cc1ccccc1-n1nnnc1SCCCC(=O)c1ccc(F)cc1`, the “activity, negative = inhibition” value is 11.6%. `N#Cc1ccsc1NC(=O)CN1CCN(S(=O)(=O)c2cc(Cl)ccc2Cl)CC1`: the “activity, negative = inhibition” value is 9.81%. As for `c1ccc2sc(SCCSc3nc4ccccc4s3)nc2c1`, the activity, negative = inhibition was 2.61% [at 14.2 µM].

`Cc1ccc(S(=O)(=O)c2ccc(Oc3ccccc3)cc2)cc1`: the “activity, negative = inhibition” value was 6.2%. The same measure, in the same setting: as for `CC#CC[N+](C)(C)CCCCCC`, the figure is -9%.

As to `C[n+]1ccc(/C=C/c2c[nH]c3ccccc23)cc1`, the Potency is 0.562 µM (active). For `COc1cccc(NC(=O)CN(C)C(=O)/C=C/c2cc(OC)ccc2OC)c1`, the “activity, negative = inhibition” value is 6.97%. Same read-out and setting: for `O=C(NCCc1c[nH]c2ccccc12)c1cc2ccccc2oc1=O` the value was -2.24%; for `CN(c1ccccc1)S(=O)(=O)c1cc(C(=O)Nc2nc3ccccc3[nH]2)ccc1Cl`, 13.7%; for `CCC(C)[C@@H](N)C(=O)O` (stereo partly drawn), -0.853%. `NC(=O)C(=O)N/N=C/c1ccc([N+](=O)[O-])o1`: the “activity, negative = inhibition” value was 1.84%. On to `Cc1ccc(NC(=O)CN2CCCCC2)c2c1CC(C)(C)O2`, for which the “activity, negative = inhibition” value is -3.9%. For the compound `Cc1cc2nc3c(=O)[nH]c(=O)nc-3n(C[C@H](O)[C@H](O)[C@H](O)CO)c2cc1C`, the Potency was 17.8 µM (active). As for `NCCC(=O)c1ccccc1N`, the “activity, negative = inhibition” value was -0.0525%. `O=[N+]([O-])c1c(NCCO)cc(Sc2nc3ccccc3s2)c2nonc12`: the Potency was 8.91 µM (active). As to `Cc1ccccc1CC1(CO)CCCN(Cc2ccc3c(c2)OCCO3)C1` (stereo not drawn), the “activity, negative = inhibition” value is -5.36%. Turning to `CC(C)S(=O)(=O)c1csc(NC(=O)Nc2ccc(Cl)cc2)c1Cl`, the “activity, negative = inhibition” value is 3.76%. The same measure, in the same setting: for `CC(C)N(Cc1ccccc1)C(=O)COC(=O)c1cnccn1` the value was 0.644%.

In the case of `CCCCOC(=O)Cn1c(=O)n(CC(=O)OCCCC)c2cc(C)ccc21`, the “activity, negative = inhibition” value was 0.114%. As to `COC(c1ccccc1)(c1ccccc1)C(Oc1nc(C)cc(C)n1)C(=O)O` (stereo not drawn), the “activity, negative = inhibition” value was 3.51%.

For the compound `COCCOC(=O)c1sc(=S)n(CCOC)c1N`, the Potency was 12.6 µM (active).

Take `CCOC(=O)N/N=C/c1cn(Cc2ccccc2Cl)c2ccccc12`: the “activity, negative = inhibition” value is -6.07%. Same read-out and setting: for `CN1CCN(/N=C2/C(=O)Nc3ccc([N+](=O)[O-])cc32)CC1` the value was 4.86%. As for `Cc1ccc(-c2ncc(Cl)cc2-c2ccc(S(C)(=O)=O)cc2)cn1`, the “activity, negative = inhibition” value is 0.142%. `Cc1ccccc1-c1n[nH]c(=S)n1/N=C/c1ccc(-c2ccccc2Br)o1`: the “activity, negative = inhibition” value was 8.75%.

With `Cc1ccc(CCCOC(=O)C[N+]2(C)CCCCC2)cc1`, the “activity, negative = inhibition” value was 15.3%. As to `CCCc1ccc(-c2c(C)sc(NC(=O)c3ccnn3C)c2C#N)cc1`, the “activity, negative = inhibition” value is 1.09%. Still for that read-out and setting: as for `CC(C)=C(NC(=O)c1ccccc1)C(=O)N/N=C(\C)c1ccccc1O`, the figure is -1%. Still for that read-out and setting: as for `Cc1ccc2[nH]c(=O)c(CN(CCCN(C)C)C(=O)Nc3cccc(Cl)c3)cc2c1`, the figure is 2.71%; as for `N=C1C(c2nc3ccccc3s2)=C(O)CN1NC(=O)c1ccc([N+](=O)[O-])cc1`, 6.8%; as for `COc1ccc(/C=C(\C#N)C(=O)NCCCn2ccnc2)cc1`, -7.5%. The same measure, in the same setting: for `CCOC(=O)c1cnc(SC)nc1Sc1ccc(Cl)cc1Cl` the value was 0.136%; for `O=P(O)(O)OC[C@H](O)CO`, 2.38%; for `CCOC(=O)c1c(NC(=S)NC)sc2c1CCCC2`, 0.716%. With `S=c1[nH]nc(-c2ccccc2)n1/N=C/c1c[nH]c2ccccc12`, the “activity, negative = inhibition” value is 9.19%. In the case of `CC1=C/C(=N\S(=O)(=O)c2ccccc2)C(C(C)C)=CC1=O`, the “activity, negative = inhibition” value is 16%. With `O=c1[nH]cnc2c1c(-c1ccccc1)cn2-c1ccc(F)cc1`, the “activity, negative = inhibition” value is 1.55%. For `C[N+](C)(C)CCNC(=O)c1c(O)c2c([nH]c1=O)CCCC2`, the Potency is 1.12 µM (active).

Take `C[C@@]12CCC(=O)C=C1CC[C@H]1C2[C@@H](O)C[C@]2(C)[C@@H]1CC[C@@]2(O)C(=O)COC(=O)C1CCCC1` (stereo partly drawn): the activity, negative = inhibition is -1.69% [at 14.2 µM]. As to `O=C(NCc1cc(C(F)(F)F)cc(C(F)(F)F)c1)C1CC(c2cccc(F)c2)=NO1` (stereo not drawn), the “activity, negative = inhibition” value is -20.7%. In the case of `Cc1ccc(Nc2cc(C)nc3c(C)ccc([N+](=O)[O-])c23)cc1`, the “activity, negative = inhibition” value is 5.73%. Same read-out and setting: for `NCCCCC(N)C(=O)O` (stereo not drawn) the value was 3.62%; for `CC(C)[C@@H]1NC(=O)[C@H](Cc2ccccc2)NC(=O)[C@@H](CC(=O)O)NC(=O)CNC(=O)[C@H](CCCNC(=N)N)NC1=O`, 8.69%; for `CCS(=O)(=O)N1Cc2ccccc2CC1C(=O)Nc1nc2ccc(F)cc2s1` (stereo not drawn), 2.6%. Turning to `CCO[C@H]1OC(C(=O)NCc2ccccc2)=C[C@@H](c2coc3ccccc3c2=O)[C@@H]1CCCO`, the “activity, negative = inhibition” value was 10.1%. With `Clc1ccc(CSc2nnc3c(n2)[nH]c2ccccc23)cc1`, the “activity, negative = inhibition” value is 1.68%. `CSC(=S)N/N=C/c1c[nH]c2ccccc12`: the “activity, negative = inhibition” value is 4.52%. Consider `O=C(CC1SC(=Nc2ccccc2)N(Cc2ccccn2)C1=O)Nc1cccc(Cl)c1` (stereo not drawn), for which the “activity, negative = inhibition” value was 17.4%. As for `CCOC(=O)Nc1ccccc1N1C(=O)c2ccccc2C1=O`, the “activity, negative = inhibition” value was 1.1%.
